In test [1] the target is T1, Protein kinase C zeta type (Homo sapiens) (UniProt Q05513).
T1 sequence (whole entry): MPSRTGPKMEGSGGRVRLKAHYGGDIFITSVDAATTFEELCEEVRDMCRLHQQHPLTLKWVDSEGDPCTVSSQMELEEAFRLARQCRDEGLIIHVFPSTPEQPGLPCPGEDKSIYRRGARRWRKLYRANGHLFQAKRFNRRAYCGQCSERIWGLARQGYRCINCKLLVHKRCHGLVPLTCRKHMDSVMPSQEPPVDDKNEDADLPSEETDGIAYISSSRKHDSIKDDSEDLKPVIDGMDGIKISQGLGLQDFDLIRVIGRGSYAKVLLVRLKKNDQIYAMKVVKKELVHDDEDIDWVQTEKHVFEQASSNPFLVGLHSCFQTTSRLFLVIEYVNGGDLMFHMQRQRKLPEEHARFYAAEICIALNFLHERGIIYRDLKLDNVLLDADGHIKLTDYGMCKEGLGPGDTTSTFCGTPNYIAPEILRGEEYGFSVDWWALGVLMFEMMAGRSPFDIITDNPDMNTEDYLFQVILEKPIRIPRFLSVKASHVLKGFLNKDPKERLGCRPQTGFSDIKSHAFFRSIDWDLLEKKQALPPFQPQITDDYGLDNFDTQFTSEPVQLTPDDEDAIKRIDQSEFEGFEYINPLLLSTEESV
The following applies: at 1 µM.

The target in test [2] is T2, Mitogen-activated protein kinase kinase kinase 5 (Homo sapiens) (UniProt Q99683).
T2 sequence (whole entry): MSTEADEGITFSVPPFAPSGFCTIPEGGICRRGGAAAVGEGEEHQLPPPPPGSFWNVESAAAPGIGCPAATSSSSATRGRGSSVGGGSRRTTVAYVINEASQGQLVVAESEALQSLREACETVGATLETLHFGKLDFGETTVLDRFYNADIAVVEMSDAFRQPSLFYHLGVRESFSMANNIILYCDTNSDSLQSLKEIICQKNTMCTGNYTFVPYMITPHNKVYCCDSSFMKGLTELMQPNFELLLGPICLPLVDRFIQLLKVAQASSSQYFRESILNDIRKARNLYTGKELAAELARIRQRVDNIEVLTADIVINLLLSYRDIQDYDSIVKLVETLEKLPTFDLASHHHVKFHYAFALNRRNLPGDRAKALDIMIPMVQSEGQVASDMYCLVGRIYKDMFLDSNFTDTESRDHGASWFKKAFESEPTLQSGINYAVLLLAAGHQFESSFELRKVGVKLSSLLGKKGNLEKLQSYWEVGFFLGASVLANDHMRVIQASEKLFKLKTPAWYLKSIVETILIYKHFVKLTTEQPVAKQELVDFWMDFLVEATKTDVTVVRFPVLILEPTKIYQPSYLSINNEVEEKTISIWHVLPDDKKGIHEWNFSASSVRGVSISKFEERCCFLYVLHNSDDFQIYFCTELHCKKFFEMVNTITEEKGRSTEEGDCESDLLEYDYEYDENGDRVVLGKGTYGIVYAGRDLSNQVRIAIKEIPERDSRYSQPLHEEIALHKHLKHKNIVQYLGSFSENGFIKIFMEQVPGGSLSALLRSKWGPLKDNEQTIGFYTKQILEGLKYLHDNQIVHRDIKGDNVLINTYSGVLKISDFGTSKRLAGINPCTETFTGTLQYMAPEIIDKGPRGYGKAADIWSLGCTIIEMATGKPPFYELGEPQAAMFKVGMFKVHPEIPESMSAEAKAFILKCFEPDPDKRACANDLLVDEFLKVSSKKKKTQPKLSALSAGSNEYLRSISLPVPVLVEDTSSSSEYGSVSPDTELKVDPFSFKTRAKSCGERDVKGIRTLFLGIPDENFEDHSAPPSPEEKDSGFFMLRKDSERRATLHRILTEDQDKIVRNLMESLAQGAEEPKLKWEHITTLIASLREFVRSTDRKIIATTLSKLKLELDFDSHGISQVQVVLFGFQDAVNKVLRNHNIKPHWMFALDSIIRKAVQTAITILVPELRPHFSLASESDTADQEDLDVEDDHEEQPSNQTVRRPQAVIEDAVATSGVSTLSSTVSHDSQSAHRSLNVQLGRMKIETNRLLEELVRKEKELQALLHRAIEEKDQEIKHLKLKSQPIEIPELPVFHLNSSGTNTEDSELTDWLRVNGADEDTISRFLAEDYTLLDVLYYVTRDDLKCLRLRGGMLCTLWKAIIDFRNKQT
The settings on record: at 10 µM.

The target of test [3] is Tyrosine-protein kinase ABL1 (Homo sapiens) (UniProt P00519). The settings on record: at 1 µM.
The target is the same in test [4]. The following applies: at 10 µM.
Test [5] has as its target Tyrosine-protein kinase ABL2 (Homo sapiens) (UniProt P42684). The settings on record: at 1 µM.
Test [6] shares this target. The settings on record: at 10 µM.
The target in test [7] is T3, Aurora kinase A (Homo sapiens) (UniProt O14965).
T3 sequence (whole entry): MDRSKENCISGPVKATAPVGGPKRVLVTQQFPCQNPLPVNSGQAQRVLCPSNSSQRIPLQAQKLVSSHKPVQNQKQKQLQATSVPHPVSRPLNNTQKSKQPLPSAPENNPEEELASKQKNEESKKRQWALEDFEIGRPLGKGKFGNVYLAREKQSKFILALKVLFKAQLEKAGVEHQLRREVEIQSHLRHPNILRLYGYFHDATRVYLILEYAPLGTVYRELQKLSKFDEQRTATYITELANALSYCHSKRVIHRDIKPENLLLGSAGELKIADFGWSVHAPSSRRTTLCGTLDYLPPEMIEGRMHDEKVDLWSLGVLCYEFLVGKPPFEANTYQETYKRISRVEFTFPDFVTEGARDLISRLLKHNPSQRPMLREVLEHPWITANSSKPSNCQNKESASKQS
The following applies: at 1 µM.

The target in test [8] is T3, Aurora kinase A (Homo sapiens). The following applies: at 10 µM.
Test [9] has as its target Aurora kinase B (Homo sapiens) (UniProt Q96GD4). The following applies: at 1 µM.
Test [10] has the same target. The settings on record: at 10 µM.
Test [11] deals with T4, Aurora kinase C (Homo sapiens) (UniProt Q9UQB9).
T4 sequence (whole entry): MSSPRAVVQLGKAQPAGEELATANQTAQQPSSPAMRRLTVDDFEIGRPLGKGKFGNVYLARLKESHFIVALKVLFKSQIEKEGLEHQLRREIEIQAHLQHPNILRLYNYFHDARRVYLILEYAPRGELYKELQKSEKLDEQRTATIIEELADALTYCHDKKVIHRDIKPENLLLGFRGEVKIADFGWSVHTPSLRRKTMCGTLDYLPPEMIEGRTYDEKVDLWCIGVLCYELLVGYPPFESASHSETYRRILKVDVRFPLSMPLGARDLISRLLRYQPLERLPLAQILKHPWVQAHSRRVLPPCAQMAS
The following applies: at 1 µM.

In test [12] the target is T4, Aurora kinase C (Homo sapiens). The following applies: at 10 µM.
Test [13] concerns the target Tyrosine-protein kinase receptor UFO (Homo sapiens) (UniProt P30530). The following applies: at 1 µM.
The target is the same in test [14]. The following applies: at 10 µM.
In test [15] the target is Protein-tyrosine kinase 6 (Homo sapiens) (UniProt Q13882). The settings on record: at 1 µM.
Test [16] has the same target. The settings on record: at 10 µM.
In test [17] the target is Tyrosine-protein kinase BTK (Homo sapiens) (UniProt Q06187). The settings on record: at 1 µM.
The target is the same in test [18]. The settings on record: at 10 µM.
For test [19], the target named is Tyrosine-protein kinase Blk (Homo sapiens) (UniProt P51451). The settings on record: at 1 µM.
For test [20] the target is unchanged. The settings on record: at 10 µM.

Tyrosine-protein kinase Blk (Homo sapiens), sequence (P51451 2-505 limits assumed): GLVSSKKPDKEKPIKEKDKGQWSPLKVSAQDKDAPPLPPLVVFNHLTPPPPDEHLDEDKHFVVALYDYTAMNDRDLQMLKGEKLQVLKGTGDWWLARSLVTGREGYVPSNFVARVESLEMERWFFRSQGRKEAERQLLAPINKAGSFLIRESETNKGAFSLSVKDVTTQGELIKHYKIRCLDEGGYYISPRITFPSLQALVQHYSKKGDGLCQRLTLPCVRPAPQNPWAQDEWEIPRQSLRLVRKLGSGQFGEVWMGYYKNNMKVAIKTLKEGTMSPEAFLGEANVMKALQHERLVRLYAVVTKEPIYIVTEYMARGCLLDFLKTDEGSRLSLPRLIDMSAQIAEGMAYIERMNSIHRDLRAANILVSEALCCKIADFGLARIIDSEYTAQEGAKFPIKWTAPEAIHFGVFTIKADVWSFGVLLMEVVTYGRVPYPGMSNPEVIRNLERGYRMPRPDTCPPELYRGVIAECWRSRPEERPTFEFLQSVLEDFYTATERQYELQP
Tyrosine-protein kinase ABL1 (Homo sapiens), sequence (P00519 whole entry): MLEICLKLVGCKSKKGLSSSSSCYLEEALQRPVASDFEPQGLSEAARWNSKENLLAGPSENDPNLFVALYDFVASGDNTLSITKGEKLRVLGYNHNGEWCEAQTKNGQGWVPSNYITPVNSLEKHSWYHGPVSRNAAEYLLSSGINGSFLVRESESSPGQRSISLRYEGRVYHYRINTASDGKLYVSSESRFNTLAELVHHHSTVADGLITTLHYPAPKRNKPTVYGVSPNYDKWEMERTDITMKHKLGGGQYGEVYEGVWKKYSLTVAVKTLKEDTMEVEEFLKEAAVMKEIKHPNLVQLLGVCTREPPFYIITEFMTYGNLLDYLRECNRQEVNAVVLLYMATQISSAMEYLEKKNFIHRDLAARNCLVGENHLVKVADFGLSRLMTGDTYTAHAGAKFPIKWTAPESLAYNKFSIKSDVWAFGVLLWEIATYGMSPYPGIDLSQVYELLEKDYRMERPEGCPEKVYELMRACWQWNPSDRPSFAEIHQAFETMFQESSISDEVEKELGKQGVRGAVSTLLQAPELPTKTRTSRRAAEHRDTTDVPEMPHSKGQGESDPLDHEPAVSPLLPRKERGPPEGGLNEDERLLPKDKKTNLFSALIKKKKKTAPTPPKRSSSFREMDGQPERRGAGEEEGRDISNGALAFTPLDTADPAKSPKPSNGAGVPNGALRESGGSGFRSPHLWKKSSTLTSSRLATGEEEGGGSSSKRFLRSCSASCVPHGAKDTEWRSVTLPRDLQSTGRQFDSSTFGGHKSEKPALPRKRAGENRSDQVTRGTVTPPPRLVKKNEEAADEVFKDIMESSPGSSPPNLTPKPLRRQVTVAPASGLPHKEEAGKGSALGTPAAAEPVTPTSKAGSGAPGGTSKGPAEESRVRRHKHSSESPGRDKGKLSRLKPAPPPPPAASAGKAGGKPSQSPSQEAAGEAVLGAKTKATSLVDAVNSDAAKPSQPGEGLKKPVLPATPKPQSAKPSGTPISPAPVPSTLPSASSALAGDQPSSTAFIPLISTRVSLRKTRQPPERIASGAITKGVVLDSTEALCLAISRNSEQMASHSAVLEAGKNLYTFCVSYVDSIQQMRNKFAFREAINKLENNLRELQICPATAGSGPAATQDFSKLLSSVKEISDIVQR
Tyrosine-protein kinase ABL2 (Homo sapiens), sequence (P42684 whole entry): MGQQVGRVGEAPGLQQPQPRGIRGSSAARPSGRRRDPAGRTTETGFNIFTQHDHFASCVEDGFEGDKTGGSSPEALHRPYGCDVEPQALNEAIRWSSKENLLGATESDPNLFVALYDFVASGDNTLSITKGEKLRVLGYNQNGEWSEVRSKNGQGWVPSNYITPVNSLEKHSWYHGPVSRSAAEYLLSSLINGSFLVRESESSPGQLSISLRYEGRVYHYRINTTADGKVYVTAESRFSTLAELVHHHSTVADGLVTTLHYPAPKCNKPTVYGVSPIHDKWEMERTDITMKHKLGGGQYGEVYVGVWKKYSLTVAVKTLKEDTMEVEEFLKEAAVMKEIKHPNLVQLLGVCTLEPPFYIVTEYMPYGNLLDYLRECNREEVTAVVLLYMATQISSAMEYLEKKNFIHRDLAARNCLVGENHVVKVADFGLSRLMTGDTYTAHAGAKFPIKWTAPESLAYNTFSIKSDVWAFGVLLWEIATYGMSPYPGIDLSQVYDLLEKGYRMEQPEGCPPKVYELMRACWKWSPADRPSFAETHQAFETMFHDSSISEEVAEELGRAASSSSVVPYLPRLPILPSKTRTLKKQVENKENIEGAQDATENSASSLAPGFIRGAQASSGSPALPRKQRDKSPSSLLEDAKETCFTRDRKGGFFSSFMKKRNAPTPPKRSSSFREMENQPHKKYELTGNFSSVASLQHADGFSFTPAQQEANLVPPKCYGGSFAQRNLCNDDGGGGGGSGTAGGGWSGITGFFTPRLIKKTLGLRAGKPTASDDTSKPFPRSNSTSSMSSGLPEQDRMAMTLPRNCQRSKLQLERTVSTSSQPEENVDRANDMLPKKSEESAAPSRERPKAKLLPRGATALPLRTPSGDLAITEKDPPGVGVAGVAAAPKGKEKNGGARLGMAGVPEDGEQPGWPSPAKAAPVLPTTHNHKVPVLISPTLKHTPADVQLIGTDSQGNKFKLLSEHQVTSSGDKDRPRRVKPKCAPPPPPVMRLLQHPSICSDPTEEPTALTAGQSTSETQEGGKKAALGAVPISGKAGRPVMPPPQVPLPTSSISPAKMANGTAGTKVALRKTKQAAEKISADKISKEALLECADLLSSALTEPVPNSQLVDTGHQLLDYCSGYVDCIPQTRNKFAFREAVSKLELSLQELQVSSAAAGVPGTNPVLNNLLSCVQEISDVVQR
Tyrosine-protein kinase BTK (Homo sapiens), sequence (Q06187 whole entry): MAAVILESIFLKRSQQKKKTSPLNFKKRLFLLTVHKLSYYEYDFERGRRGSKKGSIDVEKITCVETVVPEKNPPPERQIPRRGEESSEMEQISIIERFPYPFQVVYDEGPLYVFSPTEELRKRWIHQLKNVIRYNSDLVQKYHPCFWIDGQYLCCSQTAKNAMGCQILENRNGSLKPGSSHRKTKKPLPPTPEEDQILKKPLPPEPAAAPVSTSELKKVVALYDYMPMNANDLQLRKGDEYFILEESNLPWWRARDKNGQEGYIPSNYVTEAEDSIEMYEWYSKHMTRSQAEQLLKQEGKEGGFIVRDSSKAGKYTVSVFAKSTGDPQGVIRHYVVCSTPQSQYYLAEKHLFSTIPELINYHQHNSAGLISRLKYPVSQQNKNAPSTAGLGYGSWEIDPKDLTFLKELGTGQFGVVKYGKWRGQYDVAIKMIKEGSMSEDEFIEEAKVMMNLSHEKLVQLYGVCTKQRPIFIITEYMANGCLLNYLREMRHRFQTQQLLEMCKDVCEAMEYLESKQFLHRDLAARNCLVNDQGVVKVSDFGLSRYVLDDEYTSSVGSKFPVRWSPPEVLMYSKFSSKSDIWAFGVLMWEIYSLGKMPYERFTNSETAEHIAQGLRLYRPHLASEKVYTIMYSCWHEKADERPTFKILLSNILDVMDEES
Protein-tyrosine kinase 6 (Homo sapiens), sequence (Q13882 whole entry, looked up): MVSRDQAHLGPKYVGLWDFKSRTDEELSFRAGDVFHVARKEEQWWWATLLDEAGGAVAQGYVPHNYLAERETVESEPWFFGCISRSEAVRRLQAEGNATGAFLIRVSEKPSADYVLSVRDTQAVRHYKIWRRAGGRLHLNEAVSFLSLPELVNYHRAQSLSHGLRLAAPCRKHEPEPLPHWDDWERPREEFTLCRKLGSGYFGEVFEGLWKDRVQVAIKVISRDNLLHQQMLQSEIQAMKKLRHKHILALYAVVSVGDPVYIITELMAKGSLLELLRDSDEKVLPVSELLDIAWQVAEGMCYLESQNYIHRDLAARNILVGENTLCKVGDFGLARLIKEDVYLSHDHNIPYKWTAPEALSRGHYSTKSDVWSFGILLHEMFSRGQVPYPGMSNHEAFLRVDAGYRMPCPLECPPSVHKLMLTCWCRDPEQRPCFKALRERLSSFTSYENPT
Tyrosine-protein kinase receptor UFO (Homo sapiens), sequence (P30530 whole entry): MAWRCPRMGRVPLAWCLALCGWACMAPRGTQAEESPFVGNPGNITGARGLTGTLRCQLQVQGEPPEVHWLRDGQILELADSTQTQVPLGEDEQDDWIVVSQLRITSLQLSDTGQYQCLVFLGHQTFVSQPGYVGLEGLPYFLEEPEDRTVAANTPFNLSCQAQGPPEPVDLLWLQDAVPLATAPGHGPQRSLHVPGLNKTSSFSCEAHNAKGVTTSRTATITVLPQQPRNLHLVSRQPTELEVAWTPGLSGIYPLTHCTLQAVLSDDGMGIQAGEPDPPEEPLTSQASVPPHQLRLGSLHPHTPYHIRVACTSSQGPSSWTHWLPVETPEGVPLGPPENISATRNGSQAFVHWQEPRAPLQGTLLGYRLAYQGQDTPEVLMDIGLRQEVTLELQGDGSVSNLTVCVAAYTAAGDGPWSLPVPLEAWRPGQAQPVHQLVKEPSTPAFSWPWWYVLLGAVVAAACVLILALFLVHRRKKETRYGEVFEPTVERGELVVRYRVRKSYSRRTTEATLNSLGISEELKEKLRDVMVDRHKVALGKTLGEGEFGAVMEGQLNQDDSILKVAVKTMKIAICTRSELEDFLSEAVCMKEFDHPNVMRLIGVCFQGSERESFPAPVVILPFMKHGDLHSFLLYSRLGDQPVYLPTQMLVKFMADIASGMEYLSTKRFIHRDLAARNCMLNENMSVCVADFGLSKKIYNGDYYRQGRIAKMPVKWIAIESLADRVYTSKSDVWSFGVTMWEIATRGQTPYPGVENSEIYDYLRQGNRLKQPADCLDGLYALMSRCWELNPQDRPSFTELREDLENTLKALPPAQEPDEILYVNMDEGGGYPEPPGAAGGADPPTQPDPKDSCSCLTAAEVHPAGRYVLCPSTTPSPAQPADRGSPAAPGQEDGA

For the compound `C[C@@H](N)[C@H]1CC[C@H](C(=O)Nc2ccncc2)CC1`, the residual activity was 103% (inactive) in [1]; 96% in test [2]; 113% in [3]; 101% in test [4]; 107% in test [5]; 100% in test [6]. The residual activity was 95% in [7]; 89% in [8]; 73% in test [9]; 82% in test [10]; 96% in test [11]; 72% in [12]. The residual activity worked out at 102% in test [13]; 103% in test [14]; 97% in test [15]; 89% in test [16]; 101% in [17]; 104% in [18]. Besides, the residual activity turned out to be 92% in [19] and 100% in test [20].

On to `COc1ccc(CNc2nc(N(CCO)CCO)nc3c2ncn3C(C)C)cc1`, for which the residual activity is 105% (inactive) in test [1]; 85% in test [2]; 100% in [3]; 73% in test [4]; 113% in [5]; 76% in test [6]. Further, the residual activity in [7] was determined as 89%; in test [8] it was 96%; in [9], 95%; in [10], 73%; in [11], 75%; in test [12], 85%. For the same compound, the residual activity was determined as 92% in [13]; 75% in [14]; 104% in [15]; 101% in test [16]; 88% in test [17]; 86% in [18]. The residual activity in [19] is 96%; in test [20] it was 83%.

`CO[C@H]1[C@@H](OC)C[C@H](C)[C@@H](OC)C2=CC(=O)C=C(NC(=O)/C(C)=C/C=C/[C@H](OC)[C@@H](OC(N)=O)/C(C)=C/[C@@H]1C)C2=O`: the residual activity in [1] was 104% (inactive); in test [2], 99%; in test [3], 94%; in test [4], 68%; in [5], 111%; in test [6], 105%. The residual activity was 77% in [7]; 86% in test [8]; 72% in test [9]; 68% in test [10]; 76% in test [11]; 90% in test [12]. For the same compound, the residual activity stood at 104% in [13]; 77% in test [14]; 109% in test [15]; 106% in test [16]; 83% in [17]; 101% in [18]. For the same compound, the results for the residual activity in [19] and in test [20] were 90% and 78%, respectively.

Turning to `Oc1ccc(Nc2nc(-c3ccc(Cl)cc3)cs2)cc1`, the residual activity in [1] was 115% (inactive); in test [2] it was 105%; in test [3], 94%; in test [4] it was 75%; in test [5], 101%; in [6], 72%. For the same compound, the residual activity in test [7] was 115%; in test [8], 122%; in test [9], 124%; in test [10], 71%; in test [11] it was 90%; in test [12], 92%. The residual activity turned out to be 114% in test [13]; 80% in [14]; 107% in [15]; 102% in [16]; 95% in test [17]; 84% in test [18]. Further, the results for the residual activity in test [19] and in [20] were 111% and 86%, respectively.

Consider `Cn1cc(/C=C2\C(=O)Nc3ccc(S(N)(=O)=O)cc32)c2ccccc21`, for which the residual activity in test [1] was 101% (inactive); in test [2], 7%; in test [3], 57%; in test [4], 22%; in test [5], 57%; in [6] it was 31%. The residual activity in [7] is -4%; in [8], 4%; in [9] it was 3%; in [10] it was 0%; in test [11], 40%; in test [12], 39%. Further, the residual activity was 13% in test [13]; 27% in test [14]; 97% in [15]; 101% in test [16]; 19% in test [17]; 5% in [18]. The residual activity in test [19] was 9%; in [20], 3%.

Take `Nc1n[nH]c2nnc(-c3c(-c4ccccc4)nn4ccccc34)cc12`: the residual activity in test [1] was 116% (inactive); in test [2], 100%; in [3] it was 64%; in [4], 19%; in test [5], 66%; in [6] it was 18%. The residual activity in test [7] is 105%; in test [8] it was 92%; in test [9] it was 91%; in [10] it was 41%; in [11], 83%; in test [12] it was 66%. Also, the residual activity in [13] turned out to be 98%; in [14], 84%; in [15], 95%; in test [16], 78%; in [17], 86%; in test [18], 47%. The residual activity in test [19] stood at 100%; in test [20], 63%.
